Screening results from PubChem.
LEDGF integ inh: blockers of LEDGF/p75-dependent integrase strand transfer – biochemical, TR-FRET, high throughput, primary screen; HIV-1 integrase (with human LEDGF/p75); TR-FRET IN-LEDGF/p75 DNA integration, Eu/Cy5; inhibition, % at 3.7 µM; 370,000 tested, 0.64% active; AID 743269, 2014;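 active means inhibition above the screen-wide mean plus 3 SD, cut at about 13% in these data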;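 further: signal is the Cy5 over europium emission ratio at 671 and 618 nm; 0% = plate median of compound wells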
UHRF1 binding: UHRF1 methylated DNA binding inhibitors, primary screen, counter-screen for MBD2 inhibitor project, biochemical, TR-FRET, human UHRF1, single concentration; E3 ubiquitin-protein ligase UHRF1 (Homo sapiens), Q96T88; UHRF1 binding to methylated oligo; inhibition, % at 4.4 µM; 370,000 tested, 0.75% active; in the data active means inhibition above about 21%;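 further: UHRF1 SRA domain binding a hemimethylated CpG hairpin DNA probe; 0% = median of test compound wells and 100% = reference inhibitor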
MBD2 DNA inh: inhibitors of MBD2 binding to methylated DNA, primary screen, biochemical, TR-FRET, DNA-binding domain, human | MBD2 binding to methylated oligonucleotide | inhibition, % at 4.4 µM | 370,000 tested, 0.31% active | AID 686964, 2013; in the data active means inhibition above about 13%
Rin1-Abl PPI inh: inhibitors of Rin1-Abl protein binding, primary screen, biochemical, TR-FRET; 360,000 tested, 0.4% active; AID 588664, 2011; Tyrosine-protein kinase ABL1 (Homo sapiens) + Ras and Rab interactor 1 (Homo sapiens), …; inhibition, % at 7.35 µM; in the data active means inhibition above about 5%, passing the limit was not always enough
Neddylation inh: inhibitors of cullin neddylation, primary screen, biochemical, TR-FRET, uHTS, NAE and Ubc12; NEDD8-conjugating enzyme Ubc12 (Homo sapiens) + NEDD8-activating enzyme E1 regulatory …; calls only at 25 µM; 360,000 tested, 0.58% active; in the data active means inhibition above about 36%
proKLK7 act: proKLK7 zymogen activators, primary screen, biochemical, fluorescence intensity; Kallikrein-7 (Homo sapiens), P49862; purified proKLK7, EDANS-DABCYL substrate fluorescence; 100% is mature enzyme control, 0% vehicle; activation, % at 7 µM; 370,000 tested, 0.9% active;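 active means activation above the mean of all tested compounds plus 3 SD, computed per campaign excluding outliers beyond control limits, cut at about 13% in these data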
Target sequence (P49862 whole entry, looked up): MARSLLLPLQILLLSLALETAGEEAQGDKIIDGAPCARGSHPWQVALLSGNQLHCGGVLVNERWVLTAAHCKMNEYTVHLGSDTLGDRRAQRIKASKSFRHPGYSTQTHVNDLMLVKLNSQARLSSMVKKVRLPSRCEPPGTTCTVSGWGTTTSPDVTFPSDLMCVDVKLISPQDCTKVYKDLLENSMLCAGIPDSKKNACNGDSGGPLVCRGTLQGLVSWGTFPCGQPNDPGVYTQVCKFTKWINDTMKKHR
Numbers without * were called inactive; i = inactive; / = not tested or not shown; + = active, no number. A selection: hits, their analogues and other compounds. The true share with any hit is near 3.1%.

SMILES	LEDGF integ inh	UHRF1 binding	MBD2 DNA inh	Rin1-Abl PPI inh	Neddylation inh	proKLK7 act
Nc1ncnc2c1ncn2[C@@H]1O[C@H](CNC(=O)[C@@H]2CCCN2S(=O)(=O)c2ccc(F)cc2)[C@@H](O)[C@H]1O	-2	2	-4	-2	i	0
Cc1ccc(C)c(NC(=O)CN(C)C(=O)c2cccc(Oc3ccccc3)c2)c1	1	0	-2	-1	i	0
CCOC(=O)C(Cc1ccc(OC)c([N+](=O)[O-])c1)NC(=O)CCC(=O)Nc1ccc(OC)cc1 (stereo not drawn)	7	28*	-6	9	i	-1
Cc1ccc(-c2nc3ncccc3o2)cc1NC(=O)C(C)(C)C	-4	-1	5	2	+	1
Cn1cncc1C#Cc1ccc2cc(CCCO)oc(=O)c2c1	-2	-8	-4	-2	+	2
CC1(c2nnc(-c3ccccc3)o2)CC(c2ccncc2)=NO1 (stereo not drawn)	-2	0	-1	1	i	0
Cc1ccc(C)c2[nH]c(=O)c(C(c3nnnn3CCc3ccccc3)N3CCOCC3)cc12 (stereo not drawn)	-2	0	-1	1	i	0
O=C(O)CN1CCN(Cc2ccccc2)C1=O	-1	0	1	-2	i	0
C[C@H]1CN([C@@H](C)CO)C(=O)c2cc(NC(=O)NC3CCCCC3)ccc2O[C@H]1CN(C)C(=O)Nc1ccc(C(F)(F)F)cc1	0	-3	0	5	i	-1
N=c1c(C(=O)NCc2ccccc2)cc2c(=O)n3ccccc3nc2n1Cc1ccco1	3	-9	-7	-7	/	-5
Cc1ccc(Cc2c(-c3ccco3)nc3ccc(C)cn23)cc1	5	24*	4	0	i	0
CC(OC(=O)Cn1[nH]c(=O)c2ccccc2c1=O)C(=O)Nc1cccc(Cl)c1 (stereo not drawn)	-2	-2	-1	-1	i	0
COc1ccc(Cc2c(-c3ccc(OC)c(OC)c3)nc3c(C)cc(Br)cn23)c(C)c1	-4	13	4	-4	i	1
CCC(=O)c1cccc2c1N=CC1=C(CC(C)(C)CC1=O)N2	-6	2	5	6	+	0
COCCNc1ncnc2c1ncn2[C@H]1CN(Cc2cccs2)C[C@@H](CO)O1	-3	0	8	1	i	0
O=C(Cc1ccc(Cl)cc1)Nc1ccc2c(c1)C(=O)NC2=O	-1	-3	-1	3	+	-129
Cc1ccc(C=NNC(=O)CSc2nc3sc4c(c3c(=O)n2-c2ccccc2)CCCC4)s1	0	0	-1	/	/	0
Cc1ccc(SCCNC(=O)/C=C/c2ccccc2Cl)cc1	-3	27*	8	-2	i	0
CS(=O)(=O)Nc1ccccc1C(=O)OCC(=O)NCc1cccs1	-4	0	1	1	i	5
Cc1ccc(Cc2c(-c3ccco3)nc3c(C)cc(Br)cn23)cc1	0	21*	1	-44	i	-1
O=c1c2c3nc4ccccc4nc3n(CC3CCCO3)c2ncn1CCc1ccccc1 (stereo not drawn)	2	2	-2	-1	+	0
O=C(CCc1nnc2ccc(N3CCCCC3)nn12)NCc1ccco1	2	25*	3	-3	i	0
CCNC(=O)NC(=O)C(C)OC(=O)C(C)(C)Oc1ccc(Cl)cc1 (stereo not drawn)	-2	26*	7	2	i	-1
CSc1cccc(NC(=S)N(CCCN2CCC(C)CC2)Cc2cccs2)c1	0	28*	4	1	i	0
CCOC(=O)Cn1cnc2c(nnn2-c2ccccc2)c1=O	/	/	/	1	i	/
SMILES	LEDGF integ inh	UHRF1 binding	MBD2 DNA inh	Rin1-Abl PPI inh	Neddylation inh	proKLK7 act
C=C(C)[C@@H]1C2=CC(C(=O)OC)=C(C[C@H](C(=C)C)[C@H]3O[C@H]3C3=C[C@H]1OC3=O)O2	-3	0	-1	2	i	1
CCCCCn1c(=O)[nH]c2cc(C(=O)N3CCN(c4ccc(C(C)=O)cc4)CC3)ccc2c1=O	-5	1	4	1	i	0
ON=C1c2ccccc2-c2cc(Br)ccc21	2	1	-1	-1	i	-1
Cc1ccc(S(=O)(=O)N2CCOCC2)cc1NC(=O)CNCc1ccccc1Cl	1	0	-5	3	i	-1
COc1cccc(CC(=O)OCC(=O)NC2(C#N)CCCCC2)c1	-4	46*	4	-3	i	0
C/C(=N\NC(=O)c1ccccc1C)c1ccc(NC(=O)c2cccs2)cc1	-1	39*	-1	-2	i	0
CCCCC1=CC2=CC(=O)C(C)(OC(=O)CC)C(=O)C2=CO1 (stereo not drawn)	6	-1	-5	1	i	3
O=C(Cn1cc(COc2ccc(Br)cc2[N+](=O)[O-])nn1)c1ccc(O)cc1	-1	24*	8	-2	i	0
O=C(NC1CCN(C(=O)Nc2ccccc2)CC1)C1CCCCC1	3	2	-3	1	i	0
O=C(O)c1sccc1Oc1ccc(NS(=O)(=O)c2cccc(F)c2)cc1	-3	31*	11	3	i	0
[S-]C(=Nc1ccc(Cl)cc1)N[n+]1ccccc1	-1	58*	-2	1	i	0
O=C(O)c1ccccc1C(=O)c1ccc(Sc2ccc(Cl)cc2)c([N+](=O)[O-])c1	1	21*	0	2	i	-1
COc1ccc2c(c1OC)C(=O)OC2	-2	0	6	0	i	-1
COc1ccc(CC(=O)N2CCN(C(=O)Cc3ccc(OC)cc3)CC2)cc1	2	-1	-2	2	i	-1
COc1cccc(C#Cc2ccc3c(c2)O[C@@H](CN(C)C(=O)c2ccccn2)[C@@H](C)CN([C@H](C)CO)S3(=O)=O)c1	-1	22*	3	1	/	-4
CC(Cl)C(=O)N1CCC(C(=O)NC2CCCc3ccccc32)CC1 (stereo not drawn)	6	0	-2	/	/	0
